This is a sample that favours compounds with a hit; in the whole collection about 0.64% have one here.
BLM inh: blocks DNA unwinding by human BLM helicase. recombinant BLM DNA unwinding, fluorescence dequenching. Potency, µM (titrated, usually from 56.1 µM), for inactives: top-dose activity change, negative = inhibition, usual class: inhibitors. hit rate 0.2% among 350,000;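 note: plate controls were vehicle for no effect and no enzyme for full effect; nearly all actives have a fitted effect of over 35% in size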
TexasRed fluor: alters Texas Red total fluorescence, flagging assay interference; Potency, µM (titrated, usually from 106 µM), for the others: at the top dose fluorescence change, negative = quenching; TRb/SRC2 Texas Red total fluorescence interference; hit rate 0.29% among 280,000; active = well fitted curve in either direction with a large enough effect; inconclusive = small, poorly fitted or top-dose-only effect
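Human TRβ ligand-binding domain (0.6 uM) and Texas Red SRC2 peptide (20 nM) in Tris buffer with 1 uM T3 and 5% DMSO were incubated with pinned compound for 5 hr at ambient temperature. Total fluorescence was computed as S + 2P (555/632 nm).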
TRb SRC2 PPI: TRbeta-SRC2 interaction inhibition; Potency, µM (series often up to 106 µM), inactives show at the top dose activity change, negative = inhibition, most hits filed as inhibitors; P10828; hit rate 0.065% among 280,000; TRbeta-SRC2 peptide binding, fluorescence polarization; receptor liganded with 1 µM T3;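 note: plate controls were bound peptide for no effect and peptide without receptor for full effect; nearly all actives have a fitted effect of over 50% in size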
Target sequence (P10828 whole entry, looked up): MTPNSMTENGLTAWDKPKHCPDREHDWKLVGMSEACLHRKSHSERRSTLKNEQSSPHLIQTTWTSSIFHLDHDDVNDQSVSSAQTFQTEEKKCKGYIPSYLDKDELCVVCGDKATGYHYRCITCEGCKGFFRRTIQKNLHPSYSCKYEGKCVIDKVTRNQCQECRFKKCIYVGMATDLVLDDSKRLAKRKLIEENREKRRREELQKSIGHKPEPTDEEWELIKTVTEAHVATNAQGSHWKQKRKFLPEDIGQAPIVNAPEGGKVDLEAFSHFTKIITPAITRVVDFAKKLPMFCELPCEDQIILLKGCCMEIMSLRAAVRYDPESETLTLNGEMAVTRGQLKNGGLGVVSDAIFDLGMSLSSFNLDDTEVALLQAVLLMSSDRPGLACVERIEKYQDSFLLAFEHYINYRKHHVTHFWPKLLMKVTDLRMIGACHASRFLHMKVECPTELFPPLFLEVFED
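Fluorescence polarization of 20 nM Texas Red SRC2 peptide with 0.6 uM human TRb ligand-binding domain, in Tris buffer with 1uM T3 and 5% DMSO. Incubated 5 hr ambient; normalized to unbound and bound controls.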
RECQ1 inh-1: blocks DNA unwinding by human RECQ1. P46063. RECQ1 DNA unwinding, red fluorescence kinetic read. Potency, µM (highest dose often 57.3 µM), without a hit: at the top dose activity, negative = inhibition, actives largely listed as inhibitors. hit rate 0.54% among 240,000;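 note: plate controls were vehicle for no effect and no enzyme for full effect; nearly all actives have a fitted effect of over 30% in size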
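50 nM RECQ1T1 preincubated 15 min with compound in Tris pH 8.0 buffer with MgCl2, DTT, Tween-20 and 2.5 ug/ml poly(dI-dC); started with 200 nM TAMRA/BHQ-2 forked duplex and 2 mM ATP. Unwinding read as fluorescence (525/598 nm), two reads 2 h apart.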
RECQ1 inh conf: confirmation of human RECQ1 helicase inhibitors. shares compounds with RECQ1 inh-1. RECQ1 helicase DNA unwinding, fluorescence. Potency, µM (series often up to 229 µM), inactives show at the top dose activity change, negative = inhibition, usual class: inhibitors. hit rate 28% among 610. AID 2708; note: nearly all actives have a fitted effect of over 45% in size
ADP FP counter: displaces ADP in a fluorescence polarization counter-screen for RECQ1 hits. shares compounds with RECQ1 inh-1. ADP fluorescence polarization displacement counterscreen. Potency, µM (doses to about 228 µM), without a hit: top-dose activity change, negative = inhibition, most hits filed as inhibitors. hit rate 27% among 530. AID 2711; note: nearly all actives have a fitted effect of over 45% in size
RECQ1 inh-2: RECQ1 helicase inhibition confirmed, round 2; hit rate 15% among 1,100; shares compounds with RECQ1 inh-1; recombinant RECQ1 DNA unwinding, red fluorescence; AID 504841; Potency, µM (doses to about 119 µM), inactives show at the top dose activity, negative = inhibition, actives largely listed as inhibitors; note: nearly all actives have a fitted effect of over 50% in size
* hit, by the source's call; [ ] = dose if it differs, or a comment. Unless noted, calls come from the whole dose curve; as a rule, active = well fitted curve in the direction sought with a large enough effect; inconclusive = small, poorly fitted or top-dose-only effect, or another doubt; inactive = no such curve, though single readings can be large; an effect the other way counts as inactive or inconclusive. Unless noted, % is set by controls: 0 for no effect and ±100 for the full control effect; potency is the fitted concentration of half-maximal effect.

CCOC(=O)c1ccc(NC(=O)CSc2nc(C)cc(=O)[nH]2)cc1 was read as BLM inh -19.9%, TexasRed fluor -2.8%, TRb SRC2 PPI -4.1%, RECQ1 inh-1 inconclusive and RECQ1 inh-2 inconclusive.
`Nc1ccc(C(=O)OCC(=O)N2CCc3ccccc3C2)cc1[N+](=O)[O-]` gave BLM inh -13.6%, TexasRed fluor -0.8%, TRb SRC2 PPI -10.6% and RECQ1 inh-1 13.0%.
For CCN1CCc2c(sc(NC(=O)CSc3ccccc3)c2-c2nc3ccccc3s2)C1 the results were BLM inh -9.4%, TexasRed fluor -0.8% and TRb SRC2 PPI -6.6%.
`Cc1cc(C(=O)N/N=C/c2ccco2)n[nH]1` gave BLM inh 0.4%, TexasRed fluor -2.3%, TRb SRC2 PPI 4.7% and RECQ1 inh-1 inactive.
CC(=O)Nc1ccc(NC(=O)C(OC(=O)c2ccccc2)C(OC(=O)c2ccccc2)C(=O)O)cc1 (centres undefined) was read as BLM inh -3.2%, TexasRed fluor -2.1%, TRb SRC2 PPI 0.1%, RECQ1 inh-1 -4.8%, RECQ1 inh conf 16.7% and ADP FP counter inconclusive.
Screening COc1ccc(Cl)cc1C(=O)Nc1cccc(-c2ccc3nncn3n2)c1 returned BLM inh -12.2%, TexasRed fluor -15.5%, TRb SRC2 PPI 0.2%, RECQ1 inh-1 inconclusive and RECQ1 inh-2 inconclusive.
O=S(=O)(Nc1nc2ccccc2nc1Nc1cccc(S(=O)(=O)N2CCCCC2)c1)c1ccccc1 was read as BLM inh -19.3%, TexasRed fluor -4.9%, TRb SRC2 PPI 14.1%, RECQ1 inh-1 inconclusive and RECQ1 inh-2 inconclusive.
`COc1ccccc1CNC(=O)c1ccc2c(c1)nc(C)n2-c1ccccc1OC` gave BLM inh -2.9%, TexasRed fluor -0.1% and TRb SRC2 PPI -8.0%.
Screening CCCCCc1ccc(N)cc1 returned TexasRed fluor 1.4%[201 µM] and TRb SRC2 PPI -7.1%[201 µM].
`COc1c(O)cc2c(=O)oc3c(OC)c(O)cc4c(=O)oc1c2c34` gave BLM inh 14.1µM*, TexasRed fluor -13.4%, TRb SRC2 PPI 4.7%, RECQ1 inh-1 3.16µM* and RECQ1 inh-2 0.794µM*.
`CC1CCn2c(nc3cc(C(=O)NCc4ccccc4)ccc32)C1` (centres undefined) gave BLM inh -0.1%, TexasRed fluor -1.2% and TRb SRC2 PPI -0.6%.
COc1ccc(NS(=O)(=O)c2ccc(O)c(NC(=O)c3ccc(S(=O)(=O)N4CCCC4)cc3)c2)cc1 was read as BLM inh -5.7%, TexasRed fluor -3.8%, TRb SRC2 PPI 5.1%, RECQ1 inh-1 4.6%, RECQ1 inh conf 8.2% and ADP FP counter 4.5%.
c1ccc2oc(-c3[nH]ncc3CN3CCSCC3)cc2c1 was read as BLM inh -1.1%, TexasRed fluor 0.3%, TRb SRC2 PPI -3.7%, RECQ1 inh-1 inconclusive and RECQ1 inh-2 1.7%.
For CCCNC(=O)c1ccc2nc(-c3ccccc3)c(-c3ccccc3)nc2c1 the results were BLM inh -0.6%, TexasRed fluor -3.4%, TRb SRC2 PPI 0.7% and RECQ1 inh-1 -13.2%.
CC(C)=C(C#N)c1nc2ccccc2s1 was read as BLM inh -2.4%, TexasRed fluor inconclusive, TRb SRC2 PPI inconclusive, RECQ1 inh-1 10µM* and RECQ1 inh-2 -9.9%.

Bioassay records as filed in PubChem.
